# Source: PubChem (National Center for Advancing Translational Sciences (NCATS))
# DT40 TDP1 no CPT – qHTS for Inhibitors of human tyrosyl-DNA phosphodiesterase 1 (TDP1): qHTS in cells in absence of CPT | DT40 Tdp1-/- hTDP1 cells, no CPT, ATP luminescence, 48 h | Potency, µM (doses to about 46.2 µM), without a hit: at the top dose activity change, negative = growth inhibition, hits mostly inhibitors | actives 15% (n = 420,000) | AID 686978, 2013; further: potency means the concentration at half of the fitted maximal effect; on the % scale 0 is the no-effect control and ±100 the full control effect; nearly all actives have a fitted effect of over 55% in size
#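 Growth kinetics read by CellTiter-Glo luminescence after ≥48 hr at 37 °C. Cells: DT40 Tdp1-/- stably carrying human TDP1, 400 per well, compound exposure in the absence of CPT (DMSO vehicle).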
# TDP1 cell CPT – DT40-hTDP1 cell growth loss with CPT. actives 12% (n = 420,000). chicken DT40 Tdp1-/-;hTDP1 cells + 20 nM CPT, ATP luminescence, 48 h. Potency, µM (titrated, usually from 46.2 µM), for the others: at the highest dose activity change, negative = growth inhibition, most hits filed as inhibitors. AID 686979; further: potency means the concentration at half of the fitted maximal effect; on the % scale 0 is the no-effect control and ±100 the full control effect; nearly all actives have a fitted effect of over 55% in size
#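 Chicken DT40 Tdp1-/- cells complemented with human TDP1, 400 cells/well, exposed to compounds plus 20 nM camptothecin for at least 48 h at 37 C; viability read as ATP content by CellTiter-Glo luminescence.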
# TGFb SMAD3 inh – TGF-b pathway inhibition | HepG2 CAGA-GFP TGF-b/SMAD3 reporter, GFP fluorescence, 18 h; TGF-beta stimulated, 500 pg/mL final | Potency, µM (titrated, usually from 46.1 µM), for the others: at the highest dose activity, negative = inhibition, actives largely listed as inhibitors | actives 1.2% (n = 410,000) | AID 588855; further: potency means the concentration at half of the fitted maximal effect; on the % scale 0 is the no-effect control and ±100 the full control effect; nearly all actives have a fitted effect of over 65% in size
#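 HEPG2 CAGA-GFP reporter cells (1000/well, DMEM with 1% FBS) received compounds, then recombinant TGF-beta at 500 pg/mL final for 18 hours at 37 degrees C. Per-cell GFP summed per well was normalised to unstimulated and stimulated DMSO controls before curve fitting.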
# IL-1B inflam inh – inhibitors of inflammasome signaling (IL-1 beta secretion); actives 4.7% (n = 360,000); THP-1 LPS/ATP IL-1B secretion, AlphaLISA, 16 h; hits give low values; activity change, % at 57.5 µM; in the data active means activity change below about -50%; inconclusive means mostly about -30% to -49%; further: on the % scale 0 is the no-effect control and ±100 the full control effect
#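 Secreted IL-1B measured by AlphaLISA bead assay after 16 h compound exposure of THP-1 cells; compounds (final up to 57.5 uM) added 1 h before LPS (250 ng/mL) and ATP (1.25 mM) stimulation; lower signal means less secretion.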
# TDP1 block – TDP1 (human) enzyme inhibition | Q9NUW8 | actives 0.28% (n = 350,000) | AID 485290 | Potency, µM (doses to about 130 µM), without a hit: top-dose activity change, negative = inhibition, actives largely listed as inhibitors | recombinant TDP1, AlphaScreen DNA substrate cleavage; further: potency means the concentration at half of the fitted maximal effect; on the % scale 0 is the no-effect control and ±100 the full control effect; nearly all actives have a fitted effect of over 40% in size
# Target sequence (Q9NUW8 whole entry, looked up): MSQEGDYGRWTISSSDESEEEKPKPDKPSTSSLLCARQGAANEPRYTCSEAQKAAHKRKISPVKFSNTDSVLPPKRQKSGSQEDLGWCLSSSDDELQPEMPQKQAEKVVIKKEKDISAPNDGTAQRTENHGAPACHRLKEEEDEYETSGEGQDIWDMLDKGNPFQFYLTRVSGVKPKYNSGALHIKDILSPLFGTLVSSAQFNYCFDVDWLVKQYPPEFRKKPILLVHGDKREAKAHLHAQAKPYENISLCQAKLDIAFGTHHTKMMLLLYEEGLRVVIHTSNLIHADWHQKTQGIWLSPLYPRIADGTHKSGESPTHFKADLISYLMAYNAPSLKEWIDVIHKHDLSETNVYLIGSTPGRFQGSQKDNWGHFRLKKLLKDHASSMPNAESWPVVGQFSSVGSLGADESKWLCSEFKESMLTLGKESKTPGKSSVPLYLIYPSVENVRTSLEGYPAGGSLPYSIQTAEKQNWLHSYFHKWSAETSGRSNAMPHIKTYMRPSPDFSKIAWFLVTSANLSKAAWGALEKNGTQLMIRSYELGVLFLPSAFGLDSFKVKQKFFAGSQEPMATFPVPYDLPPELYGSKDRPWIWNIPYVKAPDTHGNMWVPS
#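 Tdp1 1 nM final; 15 min RT w/ cpd; substrate 15 nM, 5 min; beads 10 ug/ml, 10 min; AlphaScreen read. Neg ctrl: no enzyme.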
# HepG2 tox – HepG2 cytotoxicity, counter-screen for TGF-b inhibitors. HepG2 CAGA-GFP viability, ATP luminescence, 18 h. Potency, µM (series often up to 46.1 µM), for the others: at the highest dose activity change, negative = cytotoxicity, most hits filed as cytotoxic. actives 0.76% (n = 410,000). AID 588856; further: potency means the concentration at half of the fitted maximal effect
#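 HepG2 CAGA-GFP cells (1000/well, DMEM with 1% FBS) received compound, then TGF-beta at 500 pg/mL final, and were incubated 18 hours at 37 degrees C. Viability was read by CellTiter-Glo luminescence. Media-only wells were set as complete cell-killing and DMSO as no toxicity.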
# Starred values were filed as active, the others as inactive; ? = inconclusive; · = not tested or not shown; [ ] = another dose, or the depositor's remark. An excerpt weighted towards active compounds, which were near 18% of everything screened. Unless noted, the call rests on the fitted dose curve; in most records, active means well fitted curve in the direction sought with a large enough effect; inconclusive means small, poorly fitted or top-dose-only effect, or another doubt; inactive means no such curve, though single readings can be large; an effect the other way counts as inactive or inconclusive.
SMILES,DT40 TDP1 no CPT,TDP1 cell CPT,TGFb SMAD3 inh,IL-1B inflam inh,TDP1 block,HepG2 tox
COc1ccccc1C(=O)NCC1(N2CCN(C)CC2)CCCCC1,-6%,-17%,-4%,·,3%,-13%
COC(=O)c1cc(=O)n(CCc2ccc(OC)c(OC)c2)c(=Nc2ccc(F)c(Cl)c2)s1,?,?,5%,-104*,7%,1%
O=C(NCc1ccccc1Cl)c1ccc(Cn2c(SCc3ccccc3)nc3cccnc32)cc1,?,?,?,·,1%,-35%
COC(=O)[C@H](COC(C)(C)C)NC(=O)O[C@@H]1C(=O)c2cc(OC)ccc2O[C@H]1c1cccc(OC)c1,·,·,·,·,3%,·
O=C(CSc1nnnn1-c1ccc2c(c1)OCO2)NCc1ccccc1,15µM*,15µM*,20%,86,1%,0%
CCOc1ccc(-n2c(SCC(N)=O)nc3c(oc4ccccc43)c2=O)cc1,-24%,?,?,·,6%,-14%
COc1ccc(OC)c(CCNC(=O)c2c(C)nn(-c3ccc(F)cc3)c2-n2cccc2)c1,·,·,?,·,11%,-2%
O=C(O)c1cnn(-c2ccccc2)c1-n1cccc1,-21%,-28%,-21%,16,-5%,0%
CC(C)C(=O)NC(c1ccccc1)c1cc([N+](=O)[O-])c2cccnc2c1O (configuration not stated),?,18µM*,-9%,34,11%,-40%
COc1ccc(NCc2nc3ccccc3n2CCOc2ccccc2C)cc1,?,18µM*,?,·,15%,-38%
O=C(/C=C/c1cccnc1)c1cc(F)ccc1O,21µM*,?,8%,-7,-14%,25%
CCC(CC)C(C(=O)NCc1ccccc1)N(C)Cc1ccc(Cl)c(Cl)c1 (configuration not stated),15µM*,21µM*,·,-10,·,·
Cn1c(=O)c2c(nc(SCCN3CCCCC3)n2Cc2ccc(Cl)cc2)n(C)c1=O,?,-25%,13%,-11,2%,-19%
COc1ccc(C(=O)COC(=O)c2cc(-c3cccs3)nc3ccccc23)cc1,?,-32%,1%,·,·,-24%
CC1(c2nnc(-c3cccc(Cl)c3)o2)CC(c2ccccc2Br)=NO1 (configuration not stated),-17%,1%,-4%,-4,·,-2%
Cc1cccc(-c2nn(-c3ccccc3)cc2CNCCO)c1,13µM*,?,?,·,2%,-52%
O=C(CSc1nc2ccccc2c(=O)[nH]1)Nc1ccc(S(=O)(=O)N2CCCC2)cc1,?,16µM*,-24%,38,10%,-28%
COc1ccc(/C=C/C(=O)O)cc1S(=O)(=O)NC1CCS(=O)(=O)C1 (configuration not stated),-3%,4%,74%,25,50µM*,11%
Cc1cccc(N2C(=O)N(Cc3cc(=O)n4ccccc4n3)c3ccccc3S2(=O)=O)c1,26µM*,?,?,·,2%,-46%
Cc1cc(Nc2ccc(C)c(C)c2)n2cnnc2n1,-21%,0%,-21%,·,5%,1%
O=C(c1ccccc1)N1CCN(C(=O)c2nn3c(C(F)(F)F)cc(-c4ccco4)nc3c2Br)CC1,?,?,11%,-65*,16%[0.0935 µM],-7%
O=C(Nc1cc(S(=O)(=O)N2CCCCCC2)ccc1OCC(F)(F)F)c1ccc(=O)[nH]c1,-1%,-18%,11%,?,-8%,0%
Nc1ccc(N2CCOCC2)c(S(=O)(=O)Nc2cc(Cl)ccc2Cl)c1,1%,-2%,0%,38,8%,-10%
Cc1ccc(-c2cc(C(F)(F)F)n3ncc(-c4ccc(Cl)cc4)c3n2)cc1,20%,7%,7%,·,·,7%
Cc1ccccc1-c1ccc2ncnc(NCCN3CCOCC3)c2c1,7.3µM*,5.8µM*,·,·,·,·
SMILES,DT40 TDP1 no CPT,TDP1 cell CPT,TGFb SMAD3 inh,IL-1B inflam inh,TDP1 block,HepG2 tox
CCn1c(SCC(=O)NC(C)(C)C)nnc1-c1ccccn1,-8%,-3%,38%,-22,-5%,1%
CC(=O)c1cccc(-c2ccnc3c2CC(C(=O)Nc2ccc(Cl)cc2)O3)c1 (configuration not stated),21µM*,?,-23%,-8,·,-13%
COc1ccc(-c2cc(-c3cccs3)nc(OC)c2C#N)cc1OC,29µM*,?,-5%,-9,-3%,-21%
O=C(C(=O)N1CCCN(Cc2ccc(F)cc2)CC1)c1ccccc1,?,2%,·,-3,·,·
CCN1CCN(Cc2c(O)ccc3oc(C)c(C(=O)Nc4cccc(Cl)c4C)c23)CC1,21µM*,8.2µM*,20%,·,4%,-4%
Cc1nc2[nH]c(=O)n(O)c(=O)c2s1,26µM*,?,-12%,18,·,19%
OC[C@@H]1CN(Cc2ccccc2)C[C@H](n2ccc3c(N4CCCC4)ncnc32)O1,?,-7%,9%,-56*,·,3%
O=C(NCc1ccccc1)C1c2ccccc2OCC(=O)N1Cc1ccc2c(c1)OCO2 (configuration not stated),?,?,·,12,·,·
CNc1ccc(/C=C/C(=O)c2ccc(C)cc2)cc1[N+](=O)[O-],?,?,8%,-11,5%,4%
C=C1/C=C(\C)C(C)(O)CC(O)CC(=O)C(O)C(O)C(C)CC(C)OC(=O)/C(C)=C/CC/C=C/C(OC)C(O)CC(C)C1 (configuration not stated),?,?,?,-53*,1%,-38%
CCC(Sc1nc2ncccc2o1)C(=O)Nc1ccc(OC)c(OC)c1 (configuration not stated),-15%,5%,4%,·,-2%,-7%
CCOC(=O)Cn1c(=O)c2c(nc(Br)n2Cc2ccc(Cl)cc2)n(C)c1=O,9.2µM*,13µM*,10%,18,7%,11%
CC(Oc1ccc(Cl)cc1Cl)C(=O)Nc1ccc(N2CCN(C)CC2)cc1 (configuration not stated),18µM*,?,11%,-27,2%,-49%
COc1cccc(C(NC(C)=O)c2nc(-c3cccc(C(=O)O)c3)cs2)c1 (configuration not stated),11%,-23%,-2%,2,·,4%
Cc1ccc(-c2cc(C(=O)NCCc3ccccc3)c3ccccc3n2)cc1C,?,21µM*,-19%,·,5%,-21%
Cc1ncc2c(c1CNC(=O)c1cncs1)CCN(C(=O)c1ccsc1)C2,-1%,-9%,·,·,·,·
